Sampled rows, rich in hits. Any-hit rate of the full collection: about 1.2%.
eLon inh: inhibits E. coli Lon protease | P0A9M0 | purified E. coli Lon protease, fluorescence polarization | inhibition, % at 7.94 µM | 0.42% of 360,000 active; in the data active means inhibition above about 13%, passing the limit was not always enough;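 further: 0% = enzyme with probe and DMSO and 100% = no enzyme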
Bcl-xL primary: Bcl-xL (human) inhibition | GST-Bcl-xL / FITC-Bim BH3 peptide fluorescence polarization | Q07817 | AID 2129 | inhibition, % at 10.9 µM | 0.7% of 320,000 active;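 active means inhibition above the mean of all tested compounds plus 3 SD, cutoff set per campaign, cut at about 30% in these data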;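 further: 0% = DMSO wells and 100% = unlabeled Bim-BH3 peptide competitor; inhibitors lower millipolarization by displacing the labeled peptide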
Target sequence (Q07817 whole entry, looked up): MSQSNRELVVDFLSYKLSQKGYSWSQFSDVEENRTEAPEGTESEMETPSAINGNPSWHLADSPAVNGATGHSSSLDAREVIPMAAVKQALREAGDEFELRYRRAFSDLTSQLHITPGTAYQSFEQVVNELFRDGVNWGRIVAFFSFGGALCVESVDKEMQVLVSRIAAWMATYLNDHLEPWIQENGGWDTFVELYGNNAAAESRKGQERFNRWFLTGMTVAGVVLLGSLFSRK
Keap1-Nrf2 PPI: disrupts human Keap1 binding to Nrf2 peptide; Q14145; AID 504523; 0.15% of 340,000 active; inhibition, % at 9.4 µM; Keap1 Kelch-Nrf2 peptide fluorescence polarization, 1536-well; in the data active means inhibition above about 12%;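 further: human Keap1 Kelch domain with fluorescein labeled Nrf2 9mer peptide probe; 0% = neutral control wells and 100% = peptide positive control; higher means more block of Keap1 binding to Nrf2 peptide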
LANA DNA inh: inhibitors of KSHV LANA C-terminal domain DNA binding. MBP-C-LANA/FAM-LBS DNA binding, fluorescence polarization. inhibition, % at 9 µM. 0.078% of 340,000 active. AID 504423;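 active means highest replicate inhibition at or above 60% at 9 µM, even if other replicates fall short; inactive means all replicates below 60% inhibition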;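 further: 0% = neutral control wells and 100% = 4 µM acridine orange control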
MEX-5 binding: C. elegans MEX-5 TCR-2 RNA binding activity | Q9XUB2 | MEX-5/FITC-TCR2 RNA binding, fluorescence polarization; stronger effect = lower value | activity score (negative = inhibition of binding), % at 10 µM | 0.38% of 300,000 active;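 active means inhibition past about -25% in most replicates, and total fluorescence under double the plate's negative control median, limit read from the data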;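 further: 0% = DMSO and -100% = 5 µM competing unlabeled TCR2 RNA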
GLD-1 TGE inh: GLD-1-TGE RNA interaction inhibition (C. elegans). inhibition, % at 5.96 µM. purified GLD-1 + fluorescein TGE RNA, fluorescence polarization. Q17339. 0.44% of 320,000 active;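 active means percent inhibition above a per-plate cutoff, the plate mean of test compounds plus 3 SD, cut at about 30% in these data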;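 further: 0% = DMSO wells with GLD-1 and probe and 100% = wells lacking GLD-1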
Numbers without * were called inactive; ? = inconclusive; . = not tested or not shown; + = active, no number.

SMILES	eLon inh	Bcl-xL primary	Keap1-Nrf2 PPI	LANA DNA inh	MEX-5 binding	GLD-1 TGE inh
COc1ccc(C(=O)NCc2ccc3c(c2)cc(C)n3C)cc1	15*	4	2	0	0	0
O=C1CSC(=S)N1/N=C/c1ccc(O)c(O)c1O	7	66*	-12	34	-88*	-5
COCCn1c(=N)c(S(=O)(=O)c2ccc(Br)cc2)cc2c(=O)n3ccccc3nc21	-9	12	-4	2	-45*	1
Cn1c(=O)c(Nc2ccc(Cl)cc2)c2c3c(cccc31)C(=O)c1ccccc1-2	.	+	.	.	-41*	172*
Cc1cc(C)n(Cc2ccc(C(=O)O)cc2)n1	-5	4	-2	1	0	4
CC(=O)Nc1cc(-c2cccc(NS(C)(=O)=O)c2)cn2c(-c3cccc(C(F)(F)F)c3)cnc12	-29	.	.	.	.	.
O=C(c1cccc(S(=O)(=O)N2CCN(c3ccc(F)cc3)CC2)c1)N1CCN(c2ccccc2O)CC1	11	.	-6	0	.	.
N#Cc1cccc(NC(=O)c2cc(C3CCCCN3C(=O)c3ccc4c(c3)CCO4)on2)c1 (stereo not given)	6	.	.	.	.	.
CNC(=S)N/N=C1\C(=O)c2cccc3cccc1c23	7	12	-5	1	-2	-4
Cc1ccc(S(=O)(=O)N2C[C@H]3C(=O)C[C@@H](c4ccc(Cl)cc4)N(S(=O)(=O)c4ccc(C)cc4)[C@H]3C[C@H]2c2cccc3ccccc23)cc1	5	.	.	.	.	.
O=C(/C=C/c1ccco1)Nc1cccc2cccnc12	-1	51*	4	10	-7	30
CCOC(=O)c1cc(-c2ccccc2)sc1NC(=S)Nc1cc(C)ccn1	-2	2	6	11	-57*	-1
CCN1/C(=C/C=C/c2sc3ccccc3[n+]2CC)Sc2ccccc21	30	+	-73	-14	?	0
COC(=O)c1ccc(=O)c2nc3/c(=C/O)c(O)cc(=O)c3[nH]c12	-2	90*	-1	22	.	4
CCc1cccc(C)c1NC(=O)Cn1c(NCCO)nc2ccccc21	1	0	-5	3	0	4
C=C1c2cccc(O)c2C(=O)C2C(=O)[C@]3(O)C(=O)C(C(N)=O)C(=O)[C@@H](N(C)C)[C@@H]3[C@@H](O)[C@H]12 (stereo not given in full)	13	.	12*	126*	.	5
COc1ccc(S(=O)(=O)NC(=O)C2(C)CCN2C(=O)Cc2ccccc2Cl)cc1 (stereo not given)	1	.	.	.	.	.
COc1ccc(-c2nnn(Cc3ccccc3)n2)cc1OC	1	0	2	1	-3	6
COc1ccc(Cn2cc3c(-c4ccc(F)cc4)nnc-3c3cc(OC)c(OC)cc32)cc1	-14	47*	-4	0	.	0
Cc1cnn(C(=O)c2cc(-c3ccccn3)nc3ccc(Cl)cc23)c1	10	31*	0	1	1	1
O=C1N=c2ccc(Br)cc2=C1c1sc(=O)[nH]c1O	.	20	.	.	-26*	2
CC(C)C(=O)Nc1ccc(NC(=O)c2ccc(COc3ccccc3)cc2)cc1	-1	6	-2	-1	-1	1
Cc1ccc(CNc2ccc3c(c2)OCO3)c(C)c1	.	127*	.	.	-2	0
Brc1ccc2nc(-c3ccccc3)c(Cc3ccsc3)n2c1	14	.	.	.	.	.
C[C@@H]1CCCCCCCCC(=O)OCCN[C@H](C)CCCCCCCCC(=O)OCCN[C@H](C)CCCCCCCCC(=O)OCCN1	3	.	-2	-3	.	-4
SMILES	eLon inh	Bcl-xL primary	Keap1-Nrf2 PPI	LANA DNA inh	MEX-5 binding	GLD-1 TGE inh
CC(C)Oc1ccc(/C(O)=C2/C(=O)C(=O)N(CCN3CCNCC3)C2c2cccc([N+](=O)[O-])c2)cc1 (stereo not given)	-5	5	-2	0	0	4
Oc1cccc(/C=N/N=C/c2cccc(O)c2O)c1O	-4	4	-5	-2	-37*	-1
COc1ccc(CCNC(=O)Nc2nnc([C@@H]3C[C@H](O)[C@@H](CO)O3)s2)cc1OC	-6	.	.	.	.	.
O=c1[nH]c(/C=C/c2ccc(Br)cc2)nc2ccccc12	7	0	-1	-1	2	7
O=C1C(=Cc2ccco2)CCCC1=Cc1ccco1	-57	.	-6	4	.	.
O=C(CNC(=O)c1ccc(Br)o1)NNC(=O)c1ccc(Br)cc1	1	-1	-5	0	.	5
Oc1ccc(O)c(-c2cnns2)c1	19	19	-1	-1	-63*	14
O=C(O)c1ccc(-n2c(/C=C/c3ccccc3)nc3ccccc3c2=O)cc1	-13	30*	-3	-1	-1	-5
CCc1ccc(C)c(OC(=O)c2cncc(Br)c2)c1	-7	4	-1	-2	-1	2
CCCN1CCC(NC23CC4CC(CC(C4)C2)C3)CC1	.	8	.	.	0	8
Cc1ccccc1NC(=O)C1CCN(C2=NS(=O)(=O)c3ccccc32)CC1	-7	-4	1	61*	-1	7
O=C(COC(=O)c1cccs1)Nc1cccc(S(=O)(=O)NC2=NCCCCC2)c1	-3	-1	0	0	1	8
O=C(CCl)NCCN1C(=O)S/C(=C\c2cccnc2)C1=O	6	2	-4	-20	-60*	-4
CC(C(=O)Nc1ccc(N2CCOCC2)cc1)N1C(=O)NC(C)(C)C1=O (stereo not given)	2	-1	0	0	.	-1
O=C1/C(=C/c2cccc(F)c2)Oc2cc(O)ccc21	-46	75*	-3	8	?	70*
Cc1cc(O)c2c(c1O)C(=O)[C@]13C(=C2O)C(=O)[C@@H]2[C@@H](O)[C@H]1[C@@H]1[C@H](O)[C@H]3C(=O)C3=C(O)c4c(O)cc(C)c(O)c4C(=O)[C@]312	27*	.	-14	27	.	30
Cc1cccc(C(=O)N=c2c(C#N)cc3c(=O)n4cccc(C)c4nc3n2Cc2ccco2)c1	-17	43*	2	4	-10	21
CC1CCCC(NC(=O)COC(=O)c2ccc(Cl)nc2)C1C (stereo not given)	-3	6	-1	1	.	-1
CC1CN(C(=O)C2CCCC2)C(C)CN1C(=O)C1CCCC1 (stereo not given)	3	1	-3	0	-1	2
CN1/C(=C/C=C(C#N)C#N)C(C)(C)c2ccccc21	-1	47*	-226	150*	-87*	-114
CCCS(=O)(=O)c1cn2cccc(N)c2c1S(=O)(=O)CCC	18	98*	0	7	0	86*
COc1ccc(NC(=O)C2Cc3ccccc3CN2C(=O)c2ccccc2)cn1 (stereo not given)	16	81*	7	20	-38*	55*
CC(=O)[C@]1(O)Cc2c(O)c3c(c(O)c2[C@@H](O[C@H]2C[C@H](N)[C@H](O)[C@H](C)O2)C1)C(=O)c1ccccc1C3=O	.	+	.	.	?	+
Cc1cccn2c(=O)c3cc(C(=O)NCCCn4ccnc4)n(C)c3nc12	2	44*	-2	1	-20	5

Screening results (PubChem BioAssay)
